Assay results from PubChem BioAssay AID1626 (SRMLSC, 2009).
Out of some 220,000 compounds screened, about 2,000 (0.91%) were called active. Not shown: some 2% with an inconclusive outcome. No stated cut-off is given here; in the data, inconclusive means inhibition above about 80% without an active follow-up result; inactive means below that; test concentration not stated here. These entries were drawn from the full list. Potency and affinity values are given separately.

Assay: M. tuberculosis H37Rv growth inhibitors, H37Rv strain (AID 1626);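 further: bacteria incubated seven days before Alamar blue readout; 0% = bacteria only wells and 100% = bacteria with antibiotic wells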
Settings: stronger effect = higher value, concentration not given here

Compound	inhibition
CCCCN(CCCC)C(=O)c1cc(Cl)ccc1[N+](=O)[O-]	11% (inactive)
CCN(CC)C(=O)c1cc([N+](=O)[O-])cc2c1-c1ccc([N+](=O)[O-])cc1C2=C(C#N)C#N	23% (inactive)
C=CCNC(=O)C1CC(=O)N(c2ccc(OCC(=O)Nc3ccc(Cl)c(C(F)(F)F)c3)cc2)C1 (stereo unspecified)	-8.95% (inactive)
Cc1cc(C)c(-c2cc(NC(=O)COC(=O)c3ccc(CO)cc3)n(-c3ccccc3)n2)cc1C	4.29% (inactive)
CC(=O)N1CCN(C(=O)CCc2c[nH]c3ccccc23)CC1	3.68% (inactive)
COC(=O)C1CCN(C(=O)COC(=O)Cc2c[nH]c3ccccc23)CC1	2.16% (inactive)
COc1ccc(N2CCN(C(=O)CCc3c[nH]c4ccccc34)CC2)cc1	-4.15% (inactive)
COc1ccc(CNC(=O)COC(=O)CCc2c[nH]c3ccccc23)cc1	4.73% (inactive)
COc1ccc(C)cc1NC(=O)CSc1nnc(-c2ccco2)n1Cc1ccco1	-0.88% (inactive)
CC(=O)Nc1sc(N/N=C\c2cccc(Cl)c2)nc1-c1cccs1	54.5% (inactive)
CCS(=O)(=O)N1CCCC(C(=O)NCCN(C)Cc2ccccc2)C1 (stereo unspecified)	-6.72% (inactive)
Cc1ccc(C(=O)CSc2ncnc3ccccc23)o1	10.6% (inactive)
COc1ccc(CCN(Cc2cccs2)S(=O)(=O)c2ccc(C(=O)O)cc2)cc1OC	-3.72% (inactive)
CSc1nnc(-c2cnccn2)n1Cc1ccccc1	-1.1% (inactive)
CC(C)(C)c1ccc(OCCC(=O)NC2=NCCS2)cc1	-11.7% (inactive)
CCOc1ccc(OCCCC(=O)NC2=NCCS2)cc1	-1.83% (inactive)
COc1cccc(CNC23CC4CC(CC(C4)C2)C3)c1OCc1ccccc1	13.5% (inactive)
c1ccc(COc2ccccc2CNC23CC4CC(CC(C4)C2)C3)cc1	17% (inactive)
CS(=O)(=O)N1CCN(C2Cc3ccccc3C2)CC1	-13.7% (inactive)
O=[N+]([O-])c1ccc(O)c(C=Nc2ccc3c(c2)OCCO3)c1	77.5% (inactive)
O=[N+]([O-])c1ccc(O)c(C=Nc2ccc3c(c2)OCO3)c1	8.62% (inactive)

Compound	inhibition
CCN1CCN(c2nc(N)c([N+](=O)[O-])c(Nc3ccc(C)c(C)c3)n2)CC1	51.5% (inactive)
Cc1cccc(Nc2nc(N3CCN(C)CC3)nc(N)c2[N+](=O)[O-])c1	16.3% (inactive)
N#Cc1ccccc1Cn1c(=O)n(Cc2ccc(C(=O)NCc3ccco3)cc2)c(=O)c2sccc21	-3.31% (inactive)
CN1C(=O)C(O)(CC(=O)c2ccncc2)c2ccccc21 (stereo unspecified)	3.47% (inactive)
C/C(CC1(O)C(=O)N(C)c2ccccc21)=N\O (stereo unspecified)	-3.6% (inactive)
COc1cc(OC)c(N(C)C(=O)CCNC(=O)Cn2cnc3ccccc3c2=O)cc1Cl	-0.76% (inactive)
NC(=NC(=O)c1ccc(Cl)cc1)N1N=CCC1c1ccccc1 (stereo unspecified)	11.8% (inactive)
COc1ccc(C2c3ccc(O)cc3Oc3ncn(CCN4CCOCC4)c(=N)c32)cc1 (stereo unspecified)	-0.84% (inactive)
CC(=O)Nc1cn(-c2ccccc2)nc1-c1ccccc1	-0.45% (inactive)
Cc1ccc(-c2nn(-c3ccccc3)cc2NC(=O)c2ccccc2)cc1	-0.55% (inactive)
O=C(Nc1cn(-c2ccccc2)nc1-c1ccc(Cl)cc1)c1ccccc1	9.57% (inactive)
O=C(CCl)Nc1cn(-c2ccccc2)nc1-c1ccc(F)cc1	61.8% (inactive)
CNC(=S)N1CCc2ccccc2C1	3.08% (inactive)
COc1ccc(NC(=O)C(NC(=O)CNC(C)=O)c2ccc(C)cc2)cc1 (stereo unspecified)	-6.91% (inactive)
O=C(CCN1C(=O)c2ccccc2C1=O)NC(=S)Nc1ccccc1Cl	9.27% (inactive)
Oc1[nH]c2ccccc2c1C=Nc1ccc2c(c1)OCCO2	6.37% (inactive)
O=C(NCCCn1ccnc1)c1cc2nc(-c3ccc(Br)cc3)cc(C(F)(F)F)n2n1	6.06% (inactive)
O=C(NCCCn1ccnc1)c1nn2c(C(F)(F)F)cc(-c3ccccc3)nc2c1Cl	-4.76% (inactive)
O=C(O)COCC(=O)Nc1ccccc1-c1ccccc1	-0.81% (inactive)
COc1ccc(CN(C)Cc2nc3scc(-c4ccccc4)c3c(=O)[nH]2)cc1OC	3.92% (inactive)
CCOC(=O)N1CCN(c2ccc(Cl)c(Cl)c2)CC1	6.01% (inactive)

Compound	inhibition
COC(=O)N1CCN(c2ccc(Cl)c(Cl)c2)CC1	-4.81% (inactive)
O=S1(=O)CCN(CCc2c[nH]c3ccccc23)CC1	3.01% (inactive)
O=C(Nc1nnc(-c2ccncc2)o1)c1cccc(N2C(=O)CCC2=O)c1	-4.89% (inactive)
O=C(CCc1ccccc1)Nc1nnc(-c2ccccn2)o1	-4.88% (inactive)
CCC(=O)Nc1nnc(-c2ccccn2)o1	5.88% (inactive)
COC(=O)c1ccc(C(=O)Nc2nnc(-c3cccnc3)o2)cc1	-5.5% (inactive)
CC(=O)Nc1nnc(-c2ccccn2)o1	-3.3% (inactive)
N#Cc1ccc(C(=O)Nc2nnc(-c3ccccn3)o2)cc1	1.74% (inactive)
Cc1nnsc1C(=O)N(Cc1ccccc1)C(C)C	-4.27% (inactive)
Cc1ccc(CNC(=O)C2CC(c3cccc(F)c3)=NO2)cc1 (stereo unspecified)	9.15% (inactive)
OC(C#CCN1CCOCC1)(c1ccccc1)C1CCCC1 (stereo unspecified)	2.94% (inactive)
CC1CCCCC1NC(=O)CSc1nnc(COc2ccccc2Cl)o1 (stereo unspecified)	-2.14% (inactive)
O=C(CSc1nnc(COc2ccccc2Cl)o1)NC(=O)NC1CCCC1	5.08% (inactive)
Cc1cc(C)nc(SCc2nnc(SCC(=O)OC3CCCCC3)o2)n1	48.1% (inactive)
Cc1ccc(C(=O)CSc2nnc(COc3cccc(C)c3)o2)cc1	-2.67% (inactive)
Cc1ccc(C(=O)CSc2nnc(COc3cc(C)cc(C)c3)o2)cc1	-3.69% (inactive)
CCOC(=O)CSc1nnc(COc2cccc(C)c2)o1	-4.7% (inactive)
CCn1cc(C(=O)OCC(=O)Nc2c(C)cccc2C)c(=O)c2ccc(C)nc21	0.89% (inactive)
Cc1ccccc1CSCCNC(=O)CCSc1ccccc1	-2.07% (inactive)
